± gives the standard deviation of the averaged measurements. Of roughly 5,400 targets only a part is listed; those with the largest changes were picked by preference.
Compound: Nc1nc2c(ncn2[C@@H]2O[C@H](COP(=O)(O)OP(=O)(O)OP(=O)(O)O)[C@@H](O)[C@H]2O)c(=O)[nH]1 [guanosine triphosphate]
Assay: NP40-soluble protein abundance relative to vehicle (solubility fold change) (ratio); higher = more soluble protein in presence of GTP
Description: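 Solubility proteome profiling in Jurkat crude lysate. Lysate was treated with Mg-GTP (0.1-10 mM) for 10 min at room temperature and 3 min at 37 °C, then solubilised with 0.8% NP40 and benzonase, followed by ultracentrifugation. Proteins were quantified by TMT10 LC-MS/MS; the value is the NP40-soluble abundance relative to the NP40-processed vehicle, from 3 independent experiments.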

UniProt Q68D91, sequence (Q68D91 whole entry): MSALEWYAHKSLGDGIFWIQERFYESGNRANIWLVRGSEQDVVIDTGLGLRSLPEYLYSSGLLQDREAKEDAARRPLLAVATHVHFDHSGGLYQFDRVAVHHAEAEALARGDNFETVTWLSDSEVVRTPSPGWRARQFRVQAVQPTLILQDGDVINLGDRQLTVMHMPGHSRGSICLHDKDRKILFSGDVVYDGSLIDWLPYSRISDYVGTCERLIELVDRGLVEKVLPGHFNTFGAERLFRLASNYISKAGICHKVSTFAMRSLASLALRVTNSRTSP
UniProt Q00688, sequence (Q00688 whole entry): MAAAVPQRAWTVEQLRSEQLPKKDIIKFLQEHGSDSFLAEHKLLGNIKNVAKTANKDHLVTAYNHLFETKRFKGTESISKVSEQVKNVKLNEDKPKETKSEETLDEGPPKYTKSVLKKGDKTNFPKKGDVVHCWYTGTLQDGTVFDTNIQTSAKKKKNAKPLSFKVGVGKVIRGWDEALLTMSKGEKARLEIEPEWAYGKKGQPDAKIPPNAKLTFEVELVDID
UniProt Q86WQ0, sequence (Q86WQ0 whole entry): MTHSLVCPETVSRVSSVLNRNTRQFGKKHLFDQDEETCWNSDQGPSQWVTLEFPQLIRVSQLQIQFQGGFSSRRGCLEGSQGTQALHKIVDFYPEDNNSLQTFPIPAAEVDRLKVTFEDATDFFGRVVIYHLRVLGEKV
UniProt P62995, sequence (P62995 whole entry): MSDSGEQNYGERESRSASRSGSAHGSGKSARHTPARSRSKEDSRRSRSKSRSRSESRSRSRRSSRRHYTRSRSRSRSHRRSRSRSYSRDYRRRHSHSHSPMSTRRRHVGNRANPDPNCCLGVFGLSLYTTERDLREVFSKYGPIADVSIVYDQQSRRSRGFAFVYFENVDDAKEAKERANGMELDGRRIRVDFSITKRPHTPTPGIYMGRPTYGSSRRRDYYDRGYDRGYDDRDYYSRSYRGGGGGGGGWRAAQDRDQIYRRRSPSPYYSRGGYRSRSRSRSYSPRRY
UniProt Q6UB99, sequence (Q6UB99 whole entry): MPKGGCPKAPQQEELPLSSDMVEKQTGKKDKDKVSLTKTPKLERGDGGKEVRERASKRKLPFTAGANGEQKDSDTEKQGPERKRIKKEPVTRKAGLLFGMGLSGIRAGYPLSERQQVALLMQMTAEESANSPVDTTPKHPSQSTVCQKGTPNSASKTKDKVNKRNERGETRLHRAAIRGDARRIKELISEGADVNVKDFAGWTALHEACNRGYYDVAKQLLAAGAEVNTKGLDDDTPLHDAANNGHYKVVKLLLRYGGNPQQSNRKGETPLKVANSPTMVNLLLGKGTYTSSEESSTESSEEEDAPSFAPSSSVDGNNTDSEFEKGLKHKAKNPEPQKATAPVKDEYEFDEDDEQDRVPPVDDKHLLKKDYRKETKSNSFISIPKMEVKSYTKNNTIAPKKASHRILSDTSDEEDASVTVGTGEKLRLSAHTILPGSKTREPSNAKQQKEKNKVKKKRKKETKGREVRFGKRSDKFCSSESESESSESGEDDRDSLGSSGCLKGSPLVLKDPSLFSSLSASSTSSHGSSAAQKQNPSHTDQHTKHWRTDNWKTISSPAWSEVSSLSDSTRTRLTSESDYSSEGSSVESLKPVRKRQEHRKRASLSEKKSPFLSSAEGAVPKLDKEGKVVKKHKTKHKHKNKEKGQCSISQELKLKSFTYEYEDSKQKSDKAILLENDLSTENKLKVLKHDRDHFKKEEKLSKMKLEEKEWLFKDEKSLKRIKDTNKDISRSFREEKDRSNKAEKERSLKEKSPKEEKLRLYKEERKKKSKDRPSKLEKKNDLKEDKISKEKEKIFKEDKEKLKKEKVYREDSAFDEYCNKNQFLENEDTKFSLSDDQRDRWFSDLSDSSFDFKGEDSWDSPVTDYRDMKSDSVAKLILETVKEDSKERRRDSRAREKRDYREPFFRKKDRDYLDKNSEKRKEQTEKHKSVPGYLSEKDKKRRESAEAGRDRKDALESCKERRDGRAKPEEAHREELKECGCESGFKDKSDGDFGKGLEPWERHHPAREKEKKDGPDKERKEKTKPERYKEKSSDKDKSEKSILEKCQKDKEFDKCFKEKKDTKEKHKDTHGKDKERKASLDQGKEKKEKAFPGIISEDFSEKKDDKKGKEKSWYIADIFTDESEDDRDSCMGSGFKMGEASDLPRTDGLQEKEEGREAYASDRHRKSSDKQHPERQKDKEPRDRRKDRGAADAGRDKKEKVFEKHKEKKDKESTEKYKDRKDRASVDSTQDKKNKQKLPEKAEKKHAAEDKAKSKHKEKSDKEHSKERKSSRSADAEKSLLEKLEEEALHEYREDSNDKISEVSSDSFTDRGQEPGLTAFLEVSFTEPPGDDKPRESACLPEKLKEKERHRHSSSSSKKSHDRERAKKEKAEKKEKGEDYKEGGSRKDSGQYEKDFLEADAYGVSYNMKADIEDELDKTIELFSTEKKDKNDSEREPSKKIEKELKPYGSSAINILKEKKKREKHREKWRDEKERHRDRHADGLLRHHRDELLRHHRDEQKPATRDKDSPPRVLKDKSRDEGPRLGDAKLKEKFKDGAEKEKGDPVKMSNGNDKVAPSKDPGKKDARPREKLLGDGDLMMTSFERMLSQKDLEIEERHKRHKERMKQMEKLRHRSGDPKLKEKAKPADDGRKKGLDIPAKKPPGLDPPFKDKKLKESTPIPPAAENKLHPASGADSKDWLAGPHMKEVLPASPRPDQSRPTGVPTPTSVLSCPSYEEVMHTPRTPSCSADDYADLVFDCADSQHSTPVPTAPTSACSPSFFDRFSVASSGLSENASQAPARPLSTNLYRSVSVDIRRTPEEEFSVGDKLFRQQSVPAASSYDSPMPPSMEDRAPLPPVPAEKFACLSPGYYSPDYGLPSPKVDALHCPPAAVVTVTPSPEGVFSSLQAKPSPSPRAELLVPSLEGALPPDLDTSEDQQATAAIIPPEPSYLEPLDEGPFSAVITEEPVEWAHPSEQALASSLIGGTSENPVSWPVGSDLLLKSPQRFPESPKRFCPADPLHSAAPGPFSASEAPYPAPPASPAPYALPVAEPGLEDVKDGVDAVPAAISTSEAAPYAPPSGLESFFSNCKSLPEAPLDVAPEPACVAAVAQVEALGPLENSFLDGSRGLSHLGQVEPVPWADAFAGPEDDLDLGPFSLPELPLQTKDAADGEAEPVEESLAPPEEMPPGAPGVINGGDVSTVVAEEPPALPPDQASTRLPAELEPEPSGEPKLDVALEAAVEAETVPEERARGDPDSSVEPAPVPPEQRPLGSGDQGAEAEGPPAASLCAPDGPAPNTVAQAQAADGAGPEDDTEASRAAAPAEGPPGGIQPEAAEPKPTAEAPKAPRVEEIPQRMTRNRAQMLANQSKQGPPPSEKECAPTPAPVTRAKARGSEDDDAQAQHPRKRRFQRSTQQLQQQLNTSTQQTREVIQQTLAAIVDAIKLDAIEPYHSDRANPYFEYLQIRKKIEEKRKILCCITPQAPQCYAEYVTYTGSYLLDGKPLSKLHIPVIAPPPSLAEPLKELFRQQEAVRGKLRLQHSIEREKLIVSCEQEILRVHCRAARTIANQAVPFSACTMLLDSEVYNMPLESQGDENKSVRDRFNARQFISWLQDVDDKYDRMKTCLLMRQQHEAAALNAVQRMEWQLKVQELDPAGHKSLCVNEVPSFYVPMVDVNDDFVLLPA

Target	NP40-soluble protein abundance (concentration: 0.1mM)	NP40-soluble protein abundance (concentration: 0.5mM)	NP40-soluble protein abundance (concentration: 1mM)	NP40-soluble protein abundance (concentration: 2mM)	NP40-soluble protein abundance (concentration: 4mM)	NP40-soluble protein abundance (concentration: 6mM)	NP40-soluble protein abundance (concentration: 8mM)	NP40-soluble protein abundance (concentration: 10mM)
UniProt P62995|P62995-3	1.08 ± 0.077	1.36 ± 0.24	1.64 ± 0.54	1.73 ± 0.47	1.61 ± 0.64	1.54 ± 0.58	1.54 ± 0.62	1.41 ± 0.64
ANKRD11 (UniProt Q6UB99)	1.01 ± 0.024	1.01 ± 0.092	1.1 ± 0.027	1.1 ± 0.06	1.1 ± 0.041	1.08 ± 0.042	1.18 ± 0.073	1.17 ± 0.073
FKBP3 (UniProt Q00688)	0.911 ± 0.048	0.906 ± 0.066	0.943 ± 0.073	0.906 ± 0.081	0.902 ± 0.081	0.905 ± 0.082	0.925 ± 0.077	0.943 ± 0.09
UniProt Q86WQ0|Q86WQ0-2	0.973 ± 0.06	0.939 ± 0.017	0.882 ± 0.094	0.9 ± 0.082	0.884 ± 0.14	0.897 ± 0.096	0.849 ± 0.13	0.862 ± 0.099
MBLAC2 (UniProt Q68D91)	1.09 ± 0.12	1.03 ± 0.1	1 ± 0.11	1.02 ± 0.13	1.01 ± 0.11	0.941 ± 0.13	0.952 ± 0.097	0.929 ± 0.14

Source: the supplement of paper PMC6411743
